Results on 25 compounds are retold here after PubChem BioAssay (Tox21).

Structures are written as SMILES. Results filed as inconclusive are left out. Unmarked numbers belong to inactive results. Activity calls are given as the source filed them. Unless noted, calls come from the whole dose curve; as a rule, active = well fitted curve in the direction sought with a large enough effect in the repeat runs; inconclusive = weak or mixed curves; inactive = no such curve, though single readings can be large; an effect the other way counts as inactive or inconclusive.

Experiment [1] can be described thus: qHTS assay to identify small molecule antagonists of the estrogen related receptor (ERR) signaling pathway from Tox21 library - cell viability counter screen (AID 1224834). Note: nearly all actives have a fitted effect of over 30% in size. Note: potency is the fitted concentration of half-maximal effect. In a few lines: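 Counter screen run in ERR cells (2,000 cells/well): cells pre-incubated 6 h, then treated with compounds for 17.5 h at 37 C. Fluorescence was read 30 min after CellTiter-Fluor addition.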

In experiment [2] the target is Luciferin 4-monooxygenase (Photinus pyralis) (UniProt P08659). As to the kind of experiment: qHTS assay to identify small molecule inhibitors of firefly luciferase (AID 1224835). For activity change, negative = inhibition: series mostly up to about 120 µM. Note: nearly all actives have a fitted effect of over 25% in size. Note: potency is the fitted concentration of half-maximal effect. The essentials:
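Quantitative HTS format; KM concentrations of both substrates. Purified P. pyralis FLuc activity quantified from luminescence images.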

Experiment [3] can be described thus: qHTS assay to identify small molecule agonists of the constitutive androstane receptor (CAR) signaling pathway - cell viability counter screen (AID 1224836). For viability change, negative = cytotoxic: series mostly up to about 92 µM. Note: nearly all actives have a fitted effect of over 45% in size. Note: potency is the fitted concentration of half-maximal effect. In a few lines:
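Cell viability multiplexed with the CAR agonist screen: CellTiter-Fluor fluorescence after 23 hr at 37 C. HepG2-CYP2B6-hCAR cells got compounds at 15 concentrations with PK11195 at 0.75 uM final.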
For orientation: Quantitative high-throughput screening tests each substance at several concentrations.

In experiment [4] the target is Nuclear receptor subfamily 1 group I member 3 (Homo sapiens) (UniProt Q14994). As to the kind of experiment: qHTS assay to identify small molecule antagonists of the constitutive androstane receptor (CAR) signaling pathway (AID 1224838). Note: nearly all actives have a fitted effect of over 40% in size. In a few lines:
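Inhibition of CITCO-driven (50 nM final) CYP2B6 reporter expression is measured in HepG2 cells stably carrying hCAR. Fifteen compound concentrations are applied for 24 h at 37 C, followed by luciferase luminescence.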

The target is the same in experiment [5]. As to the kind of experiment: qHTS assay to identify small molecule agonists of the constitutive androstane receptor (CAR) signaling pathway (AID 1224839). Note: series mostly up to about 92 µM; nearly all actives have a fitted effect of over 15% in size. In a few lines:
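Luminescent ONE-Glo read-out after 24 hr, 37 C exposure of double-stable HepG2-CYP2B6-hCAR reporter cells to a 15-point compound series, in the presence of 0.75 uM PK11195 (final).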

Experiment [6] is described as follows: qHTS assay to identify small molecule antagonists of the estrogen related receptor signaling pathway with the pleiotropic PPARgamma coactivator (PGC) from Tox21 10K library - cell viability counter screen (AID 1224840; active = well fitted cell-killing curve with a large enough effect in the repeat runs, not every such curve was filed as active; note: nearly all actives have a fitted effect of over 40% in size; note: potency is the fitted concentration of half-maximal effect). In a few lines: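 Readout: fluorescence intensity from CellTiter-Fluor after 30 min at 37 C/5% CO2. Preceded by 17.5 h treatment of PGC/ERR cells with DMSO-dissolved compounds, added 6 h post-seeding.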

Experiment [7] in a line: qHTS assay to identify small molecule antagonists of the estrogen related receptor signaling pathway with the pleiotropic PPARgamma coactivator (PGC) from Tox21 10K library (AID 1224841; call rule not given here; note: actives are mostly falling curves and most rising ones were filed inactive; nearly all actives have a fitted effect of over 50% in size; note: potency is the fitted concentration of half-maximal effect; for activity, negative = inhibition: series mostly up to about 92 µM). In a few lines: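 One-Glo luminescence, measured after half an hour at room temperature, quantified reporter output of PGC/ERR cells. These had been plated at 2,000 per well, incubated 6 h, dosed with compounds in DMSO, then kept 18 h at 37 C.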

Experiment [8] in a line: qHTS assay to identify small molecule agonists of the estrogen related receptor signaling pathway with the pleiotropic PPARgamma coactivator (PGC) from Tox21 10K library (AID 1224842). Note: nearly all actives have a fitted effect of over 15% in size. In a few lines:
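PGC/ERR reporter cells (NTP line) were seeded 2,000 per well, rested 6 h at 37 C/5% CO2, then pin-dosed with compounds in DMSO for 18 h at 37 C; luciferase read by One-Glo luminescence after 30 min at room temperature.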

Experiment [9] concerns the target Thyrotropin receptor (Homo sapiens) (UniProt P16473). As to the kind of experiment: qHTS assay to identify small molecule agonists of the thyroid stimulating hormone receptor (TSHR) signaling pathway (AID 1224843; calls by dose curve; note: nearly all actives have a fitted effect of over 45% in size). The essentials:
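Using 15 concentrations per compound in triplicate, cAMP production was monitored in TSHR-HEK293 cells after 30 min compound incubation at RT; HTRF reagents followed, with fluorescence intensity recorded after 1 h.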

The nature of experiment [10]: qHTS assay to identify small molecule agonists of the hypoxia (HIF-1) signaling pathway - cell viability counter screen (AID 1224844; calls by dose curve; note: nearly all actives have a fitted effect of over 50% in size; note: potency is the fitted concentration of half-maximal effect). The essentials: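 In this counter screen, HRE-bla ME-180 cell viability after 17 hrs of compound exposure at 37C was read by CellTiter-Glo luminescence, multiplexed with the beta-lactamase reporter measurement.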
The nature of experiment [11]: qHTS assay to identify small molecule agonists of H2AX (AID 1224845; active = well fitted activation curve with a large enough effect in the signal ratio in the repeat runs, not every such curve was filed as active; the % refers to the signal ratio; note: potency is the fitted concentration of half-maximal effect). In a few lines:
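Wild-type CHO-K1 cells plated overnight, then exposed 3 hr at 37C to compounds at 15 concentrations (0.76% DMSO). Lysed, then HTRF anti-pH2AX(S139)-cryptate/anti-H2AX-d2 detection after 24 hr at room temperature; emissions 665 and 620 nm.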

Experiment [12] in a line: qHTS assay to identify small molecule agonists of the hypoxia (HIF-1) signaling pathway (AID 1224846; active = well fitted activation curve with a large enough effect in the signal ratio in the repeat runs, not every such curve was filed as active; the % refers to the signal ratio). In a few lines:
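ME-180 HRE-bla reporter cells; compounds in DMSO, 17 h at 37C; read-out beta-lactamase via CCF4-AM FRET.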

Experiment [13] in a line: qHTS assay to identify small molecule antagonists of the constitutive androstane receptor (CAR) signaling pathway - cell viability counter screen (AID 1224837). Note: series mostly up to about 92 µM; nearly all actives have a fitted effect of over 45% in size. In a few lines:
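CITCO at 50 nM final was added alongside compounds (15 concentrations) to double-stable hCAR/CYP2B6-2.2kb HepG2 cells. Following 23 hr at 37 C, cell viability was quantified by CellTiter-Fluor fluorescence intensity.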
% is set by controls: 0 for no effect and ±100 for the full control effect.

Sequence of Nuclear receptor subfamily 1 group I member 3 (Homo sapiens) (Q14994 whole entry, looked up): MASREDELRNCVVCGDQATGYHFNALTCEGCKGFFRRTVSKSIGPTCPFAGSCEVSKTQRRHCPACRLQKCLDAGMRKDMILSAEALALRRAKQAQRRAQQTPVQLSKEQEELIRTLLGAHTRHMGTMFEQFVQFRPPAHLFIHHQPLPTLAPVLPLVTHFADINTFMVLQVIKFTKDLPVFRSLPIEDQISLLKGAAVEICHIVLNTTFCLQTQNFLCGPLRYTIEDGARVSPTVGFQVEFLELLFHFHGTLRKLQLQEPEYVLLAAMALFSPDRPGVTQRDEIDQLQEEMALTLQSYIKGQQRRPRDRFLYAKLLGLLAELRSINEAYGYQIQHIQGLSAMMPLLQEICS
Sequence of Thyrotropin receptor (Homo sapiens) (P16473 whole entry, looked up): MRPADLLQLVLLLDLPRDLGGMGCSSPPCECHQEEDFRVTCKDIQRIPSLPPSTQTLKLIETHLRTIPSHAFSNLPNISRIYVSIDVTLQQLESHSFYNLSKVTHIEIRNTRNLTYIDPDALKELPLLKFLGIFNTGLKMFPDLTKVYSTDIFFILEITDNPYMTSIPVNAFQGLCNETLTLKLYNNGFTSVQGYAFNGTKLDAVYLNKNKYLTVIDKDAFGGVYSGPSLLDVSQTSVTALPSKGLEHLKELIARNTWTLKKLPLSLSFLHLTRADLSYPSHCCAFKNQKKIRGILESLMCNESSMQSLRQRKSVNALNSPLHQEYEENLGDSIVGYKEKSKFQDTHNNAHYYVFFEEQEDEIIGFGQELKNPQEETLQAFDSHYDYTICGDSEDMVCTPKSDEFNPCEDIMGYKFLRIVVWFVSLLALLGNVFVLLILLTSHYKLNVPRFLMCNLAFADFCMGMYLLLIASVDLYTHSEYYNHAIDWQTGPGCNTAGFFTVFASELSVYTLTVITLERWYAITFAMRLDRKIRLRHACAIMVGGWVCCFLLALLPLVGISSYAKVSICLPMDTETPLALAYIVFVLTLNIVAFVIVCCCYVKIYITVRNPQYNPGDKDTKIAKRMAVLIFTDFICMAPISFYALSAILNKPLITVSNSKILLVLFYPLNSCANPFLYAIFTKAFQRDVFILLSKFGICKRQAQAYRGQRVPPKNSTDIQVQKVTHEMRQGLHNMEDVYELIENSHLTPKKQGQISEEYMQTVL
Sequence of Luciferin 4-monooxygenase (Photinus pyralis) (P08659 whole entry, looked up): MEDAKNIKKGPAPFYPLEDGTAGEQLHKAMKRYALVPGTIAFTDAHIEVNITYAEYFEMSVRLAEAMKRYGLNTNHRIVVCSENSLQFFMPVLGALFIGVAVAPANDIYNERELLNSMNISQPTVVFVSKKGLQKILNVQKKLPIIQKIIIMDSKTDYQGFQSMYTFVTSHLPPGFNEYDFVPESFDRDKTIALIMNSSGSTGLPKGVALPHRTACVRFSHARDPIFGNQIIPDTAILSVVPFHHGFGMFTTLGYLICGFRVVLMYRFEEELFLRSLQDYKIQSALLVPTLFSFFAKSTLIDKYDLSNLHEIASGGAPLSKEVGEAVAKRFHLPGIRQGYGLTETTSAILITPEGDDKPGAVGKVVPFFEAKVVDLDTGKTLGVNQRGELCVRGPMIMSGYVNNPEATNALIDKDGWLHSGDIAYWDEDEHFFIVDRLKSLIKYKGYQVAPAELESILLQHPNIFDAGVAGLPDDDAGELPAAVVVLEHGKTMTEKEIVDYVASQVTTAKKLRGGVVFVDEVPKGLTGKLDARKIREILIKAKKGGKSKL

For the compound `Nc1cc([N+](=O)[O-])ccc1Cl`, the Potency entry in experiment [1], in experiment [2], in [3], in experiment [4], in [5] and in [6] was “inactive” in each case. The Potency result in experiment [7], in experiment [8], in experiment [9], in [10], in experiment [11] and in [12] was “inactive” throughout.

For `Cc1ccc(Cl)c(N)c1Cl`, the Potency entry in experiment [1], in [2], in experiment [3], in experiment [5] and in [8] was “inactive” throughout.

As to `C/C=C/C(=O)OCC(C)C`, the Potency result in experiment [1], in [2], in experiment [3], in [6], in experiment [9] and in [10] was “inactive” throughout. For the same compound, the Potency entry in experiment [11] and in experiment [12] was “inactive” throughout.

On to `COc1cccc(-c2ccc(/C=C\CN3CCCCCC3)cc2Cl)c1`, for which the Potency result in experiment [1], in experiment [2], in experiment [3], in [4], in [5] and in experiment [7] was “inactive” throughout. Also, in experiment [8], the Potency result is “inactive”. Moreover, the Potency in [6] is 54.2 µM (active).

Consider `O=C(Cl)c1ccc(Cl)cc1Cl`, for which the Potency result in experiment [1], in experiment [3], in experiment [4], in experiment [5], in experiment [6] and in experiment [10] was “inactive” in each case. Besides, the Potency result in experiment [12] was “inactive”. The results for the Potency in experiment [2] and in experiment [11] were 25.2 µM (active) and 101 µM (active), respectively.

In the case of `CCOC(=O)[C@H](O)[C@@H](O)C(=O)OCC`, the Potency entry in [1], in [2], in experiment [3], in experiment [4], in experiment [5] and in [6] was “inactive” throughout. Moreover, the Potency entry in [10], in experiment [11] and in experiment [12] was “inactive” throughout.

For the compound `Cc1ccc(C2OC[C@@H]3OC(c4ccc(C)cc4)O[C@H]([C@H](O)CO)[C@@H]3O2)cc1` (stereo partly specified), the Potency result in experiment [1], in [2], in [3], in [13], in experiment [6] and in experiment [9] was “inactive” in each case. The Potency result in experiment [10], in experiment [11] and in experiment [12] was “inactive” throughout.

Consider `c1ccc(C[P+](c2ccccc2)(c2ccccc2)c2ccccc2)cc1`, for which the Potency in [1] is 21.7 µM (active); in [3], 30.6 µM (active); in experiment [7], 3.44 µM (active). Moreover, the Potency entry in experiment [2], in [5], in [8], in [10] and in experiment [11] was “inactive” in each case.

For `O=[N+]([O-])c1ccc(CO)cc1`, the Potency entry in [1], in experiment [2], in experiment [3], in [10], in [11] and in [12] was “inactive” throughout.

On to `CCc1cccc(CC)c1`, for which the Potency entry in [1], in experiment [2], in experiment [3], in experiment [6], in [8] and in [10] was “inactive” throughout. The Potency entry in experiment [11] and in experiment [12] was “inactive” each time.

Consider `O=c1cc[nH]cc1`, for which the Potency entry in experiment [1], in experiment [2], in [3], in experiment [4], in experiment [5] and in experiment [6] was “inactive” throughout. Moreover, the Potency entry in experiment [9], in experiment [10], in experiment [11] and in experiment [12] was “inactive” throughout.

As for `N#CCCOCCC#N`, the Potency entry in experiment [1], in experiment [2], in [3], in experiment [4], in experiment [6] and in experiment [8] was “inactive” in each case. In addition, the Potency entry in experiment [10], in experiment [11] and in experiment [12] was “inactive” throughout.

As for `CCc1c(C)cc(N)c(CC)c1N`, the Potency result in [1], in [2], in experiment [3], in [4], in experiment [8] and in [9] was “inactive” in each case. Moreover, the Potency entry in experiment [10], in experiment [11] and in experiment [12] was “inactive” throughout.

As for `C1CCSC1`, the Potency entry in [1], in experiment [2], in experiment [3], in [13], in experiment [8] and in experiment [9] was “inactive” each time. Moreover, the Potency entry in experiment [10], in experiment [11] and in [12] was “inactive” each time.

Regarding `CC(C)c1ccc2sc3ccccc3c(=O)c2c1`, the Potency entry in experiment [1], in [3], in experiment [13], in experiment [10], in experiment [11] and in [12] was “inactive” in each case. Further, the Potency in experiment [2] was 1.59 µM (active).

As to `Cc1c[nH]c(=O)[nH]c1=O`, the Potency result in experiment [1], in experiment [2], in experiment [3], in experiment [13], in [6] and in experiment [7] was “inactive” throughout. Also, the Potency entry in [8], in experiment [9], in experiment [10], in experiment [11] and in [12] was “inactive” each time.

With `CC(C)=NNC(N)=S`, the Potency entry in experiment [1], in experiment [2], in [3], in experiment [13], in experiment [6] and in experiment [10] was “inactive” throughout. Moreover, in experiment [12], the Potency entry was “inactive”.

Consider `Cc1ccc2n[nH]nc2c1`, for which the Potency entry in experiment [1], in experiment [2], in [3], in experiment [13], in experiment [6] and in experiment [7] was “inactive” throughout. For the same compound, the Potency result in [8], in experiment [9], in [10] and in experiment [11] was “inactive” throughout.

`N#Cc1ccc(C/C(=N/NC(=O)Nc2ccc(OC(F)(F)F)cc2)c2cccc(C(F)(F)F)c2)cc1`: the Potency entry in [1], in experiment [2], in experiment [3], in experiment [4], in [5] and in experiment [6] was “inactive” throughout. The Potency result in experiment [9] and in experiment [11] was “inactive” each time.

In the case of `CCSCC`, the Potency result in experiment [1], in experiment [2], in experiment [3], in experiment [13], in [6] and in experiment [10] was “inactive” each time. Also, in [12], the Potency entry is “inactive”.

With `CCCCC/C=C\C=C\C(=O)OCC`, the Potency in experiment [1] is 71.5 µM (active); in experiment [10], 51 µM (active); in [11], 59 µM (active). Besides, the Potency entry in [2] was “inactive”.

Consider `COC(=O)c1ccc([N+](=O)[O-])cc1`, for which the Potency entry in experiment [1], in experiment [2], in experiment [13], in experiment [4], in experiment [5] and in [8] was “inactive” throughout. Besides, the Potency result in experiment [9], in experiment [10], in experiment [11] and in experiment [12] was “inactive” throughout.

In the case of `COc1cc(C(C)C)ccc1C`, the viability change, negative = cytotoxic in [1] is 2.54% [at 19 µM]; in [6], -28.8% [at 19 µM]. Moreover, the activity change, negative = inhibition in experiment [2] was 1.91% [at 23.6 µM]. Moreover, the activity change, negative = cytotoxicity in experiment [13] is 1.68% [at 19 µM]; in experiment [10], 21.3% [at 15.8 µM]. Besides, the activity, negative = inhibition in experiment [4] was -11.9% [at 19 µM]. For the same compound, the activation in [5] was -0.0502% [at 19 µM]; in [9], 6.84% [at 19 µM]; in experiment [12], -0.0499% [at 15.8 µM]. In experiment [11], the activation (H2AX phosphorylation) was 0.221% [at 31.6 µM].

As for `Nc1ccc2c(S(=O)(=O)O)cccc2c1S(=O)(=O)O`, the Potency entry in [1], in experiment [2], in [13], in experiment [6], in [7] and in [8] was “inactive” in each case. Besides, the Potency entry in experiment [9], in experiment [10] and in [12] was “inactive” each time.

As to `O=C1CCC(=O)N1`, the Potency entry in [1], in experiment [2], in [6], in experiment [7], in experiment [8] and in experiment [9] was “inactive” each time. The Potency result in experiment [10], in experiment [11] and in experiment [12] was “inactive” throughout.
